A selection: hits, their analogues and other compounds. The true share with any hit is near 1.3%.
PriA SSB inh: inhibitors of Klebsiella pneumoniae PriA binding to SSB C-terminal tail, primary screen, biochemical, AlphaScreen; AlphaScreen SSBct-PriA binding, biotinylated peptide; PriA–SSB C-terminal tail interaction (Klebsiella pneumoniae); 430,000 compounds, 0.6% hits; AID 1272365, 2023; inhibition, % at 33 µM; in the data active means inhibition mostly above about 37%, no sharp cut-off; inactive means mostly below about 20%
BH1578 lux ind: inducers of Vibrio cholerae quorum light production without autoinducers, primary screen, BH1578 luxS cqsA deficient, single point; 350,000 compounds, 0.16% hits; activation, % at 18.7 µM; V. cholerae BH1578 lux reporter, luminescence, 6 h; AID 588436, 2011; in the data active means activation mostly above about 9.7%, no sharp cut-off
CCHFV vOTU inh: CCHFV vOTU protease inhibitors, primary screen, biochemical, Pep-AMC substrate, fluorescence. Crimean-Congo hemorrhagic fever virus L polyprotein viral ovarian tumor (vOTU) protease …. inhibition, % at 11.5 µM. 370,000 compounds, 0.55% hits; in the data active means inhibition above about 30%
VHR inh abs: VHR1 phosphatase inhibitors, primary screen, biochemical, absorbance, uHTS. Dual specificity protein phosphatase 3 (Homo sapiens), P51452. recombinant VHR phosphatase, pNPP absorbance. inhibition, % at 13.3 µM. 290,000 compounds, 0.52% hits. AID 1654, 2009; in the data active means inhibition above about 50%
TcdB inh: TcdB glycohydrolase inhibitors, primary screen, biochemical, single point, plate reader; Toxin B (Clostridioides difficile), P18177; TcdB glycohydrolase enzymatic assay; inhibition, % at 9.99 µM; 350,000 compounds, 0.24% hits; in the data active means inhibition above about 10%
Target sequence (P18177 whole entry, looked up): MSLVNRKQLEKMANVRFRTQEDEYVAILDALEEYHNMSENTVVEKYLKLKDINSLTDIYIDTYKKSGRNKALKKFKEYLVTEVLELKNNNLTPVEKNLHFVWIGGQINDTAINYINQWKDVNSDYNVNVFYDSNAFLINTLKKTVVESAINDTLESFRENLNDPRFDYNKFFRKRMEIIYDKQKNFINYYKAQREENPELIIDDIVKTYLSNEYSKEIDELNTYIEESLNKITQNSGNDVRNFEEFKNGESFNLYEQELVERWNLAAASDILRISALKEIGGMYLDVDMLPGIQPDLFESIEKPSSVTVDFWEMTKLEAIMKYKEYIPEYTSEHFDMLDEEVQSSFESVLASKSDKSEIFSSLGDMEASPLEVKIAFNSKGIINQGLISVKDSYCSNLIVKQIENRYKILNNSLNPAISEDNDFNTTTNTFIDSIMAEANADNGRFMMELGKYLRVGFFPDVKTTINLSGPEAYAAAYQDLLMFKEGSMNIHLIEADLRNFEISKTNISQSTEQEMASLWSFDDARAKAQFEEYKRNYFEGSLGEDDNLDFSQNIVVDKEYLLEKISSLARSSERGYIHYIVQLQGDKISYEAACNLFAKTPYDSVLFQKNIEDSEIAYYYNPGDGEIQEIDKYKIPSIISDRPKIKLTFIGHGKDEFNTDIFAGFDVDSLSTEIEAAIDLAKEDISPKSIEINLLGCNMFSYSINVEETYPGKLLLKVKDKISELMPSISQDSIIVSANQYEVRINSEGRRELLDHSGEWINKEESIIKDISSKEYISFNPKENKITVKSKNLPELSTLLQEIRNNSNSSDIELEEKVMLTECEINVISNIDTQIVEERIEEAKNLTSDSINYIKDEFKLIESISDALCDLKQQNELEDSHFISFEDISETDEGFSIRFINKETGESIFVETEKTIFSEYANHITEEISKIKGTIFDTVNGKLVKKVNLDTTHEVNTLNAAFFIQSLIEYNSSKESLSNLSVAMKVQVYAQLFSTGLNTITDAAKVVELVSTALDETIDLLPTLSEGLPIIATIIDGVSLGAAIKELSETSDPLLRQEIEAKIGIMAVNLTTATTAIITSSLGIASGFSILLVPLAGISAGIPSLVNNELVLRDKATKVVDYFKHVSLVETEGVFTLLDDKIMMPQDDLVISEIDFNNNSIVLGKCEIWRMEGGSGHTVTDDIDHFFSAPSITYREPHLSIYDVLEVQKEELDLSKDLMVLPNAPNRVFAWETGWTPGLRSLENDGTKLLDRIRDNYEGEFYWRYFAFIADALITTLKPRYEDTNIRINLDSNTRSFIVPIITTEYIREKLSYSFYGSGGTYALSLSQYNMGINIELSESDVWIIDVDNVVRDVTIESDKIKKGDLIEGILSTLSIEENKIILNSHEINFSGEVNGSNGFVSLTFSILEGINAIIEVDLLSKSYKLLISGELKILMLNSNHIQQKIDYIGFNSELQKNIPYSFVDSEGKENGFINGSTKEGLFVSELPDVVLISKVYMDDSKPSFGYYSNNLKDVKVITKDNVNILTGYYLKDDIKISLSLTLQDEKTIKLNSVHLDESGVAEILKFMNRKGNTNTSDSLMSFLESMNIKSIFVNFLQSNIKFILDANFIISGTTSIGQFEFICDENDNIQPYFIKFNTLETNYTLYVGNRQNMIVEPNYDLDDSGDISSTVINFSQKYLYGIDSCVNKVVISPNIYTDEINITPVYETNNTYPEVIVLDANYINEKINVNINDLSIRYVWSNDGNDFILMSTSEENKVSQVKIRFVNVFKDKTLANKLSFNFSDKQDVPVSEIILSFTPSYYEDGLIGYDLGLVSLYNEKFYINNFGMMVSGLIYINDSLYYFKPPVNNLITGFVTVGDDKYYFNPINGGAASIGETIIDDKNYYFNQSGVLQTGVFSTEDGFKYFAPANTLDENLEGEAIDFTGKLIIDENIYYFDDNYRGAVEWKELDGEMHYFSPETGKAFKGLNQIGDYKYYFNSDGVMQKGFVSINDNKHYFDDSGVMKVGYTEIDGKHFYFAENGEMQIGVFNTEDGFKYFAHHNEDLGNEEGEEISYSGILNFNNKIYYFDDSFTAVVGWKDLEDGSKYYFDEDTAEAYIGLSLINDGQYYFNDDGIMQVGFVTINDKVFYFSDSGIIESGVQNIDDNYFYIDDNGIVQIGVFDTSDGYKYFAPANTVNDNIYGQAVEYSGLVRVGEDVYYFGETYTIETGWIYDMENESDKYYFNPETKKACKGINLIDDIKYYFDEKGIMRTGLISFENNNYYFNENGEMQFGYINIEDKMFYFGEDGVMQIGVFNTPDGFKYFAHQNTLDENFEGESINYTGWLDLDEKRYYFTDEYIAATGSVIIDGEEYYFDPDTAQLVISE
SARS 3CLpro inh: SARS-CoV 3CLpro protease inhibitors, primary screen, biochemical, quenched FRET. recombinant SARS-CoV 3CLpro, quenched FRET peptide cleavage. inhibition, % at 6 µM. 290,000 compounds, 0.14% hits. AID 1706, 2009; in the data active means inhibition above about 12%
Hits are given with their value; ! = not active in a repeat.

For Nc1ccccc1Nc1cc(-c2ccccc2)nn1-c1cccc(Cl)c1 the results were PriA SSB inh 59, BH1578 lux ind inactive, CCHFV vOTU inh inactive, VHR inh abs inactive, TcdB inh inactive and SARS 3CLpro inh inactive.
`CCCN1CCCc2cc(CCNS(=O)(=O)c3ccc(NC(=O)C(C)C)cc3)ccc21` gave PriA SSB inh 60.0.
O=C(NCc1ccccc1)N1CCC(c2nnc(C(F)(F)F)o2)CC1 was read as PriA SSB inh inactive.
`Cn1c(NCCc2ccccc2)nc2c1c(=O)n(CCC(N)=O)c(=O)n2C` gave PriA SSB inh inactive.
`CN(C)CCNc1nc2c(Cl)cccc2s1` gave PriA SSB inh inactive.
Screening O=C(CSc1ccc(-c2ccccn2)nn1)Nc1ccccc1C(F)(F)F returned PriA SSB inh 69.
O=S(=O)(/C=C/c1ccccc1)N1Cc2cncnc2C1 was read as PriA SSB inh inactive.
O=C(Cn1nc(C(F)F)cc1C1CC1)N1CCCC1 was read as PriA SSB inh inactive, BH1578 lux ind inactive, CCHFV vOTU inh inactive, VHR inh abs 59.1, TcdB inh inactive and SARS 3CLpro inh inactive.
Screening CCN(CC)CCN(C(=O)c1ccc(C(=O)c2ccccc2)cc1)c1nc2cc3c(cc2s1)OCO3 returned PriA SSB inh 41.0, BH1578 lux ind inactive, CCHFV vOTU inh inactive, VHR inh abs inactive, TcdB inh inactive and SARS 3CLpro inh inactive.
Screening Oc1ccc2ccc3[nH]cnc3c2c1 returned PriA SSB inh inactive, BH1578 lux ind inactive, CCHFV vOTU inh inactive, VHR inh abs inactive, TcdB inh 21 and SARS 3CLpro inh inactive.
`COc1ccc(-c2cc(-c3cccs3)nc(SCC(=O)Nc3ccc4c(c3)OCCO4)c2C#N)cc1OC` gave PriA SSB inh inactive.
O=C(c1ccccc1F)N1CCN(c2ccccc2F)CC1 was read as PriA SSB inh inactive, BH1578 lux ind inactive, CCHFV vOTU inh inactive, VHR inh abs 53 and SARS 3CLpro inh inactive.
Screening COc1ccc(CCNC(=O)Cn2nc3n(c(=O)c2=O)CCN3c2ccc(C)cc2)cc1OC returned PriA SSB inh inactive.
`O=C(/C=C/c1ccccc1)N1CCN(C(=O)/C=C/c2ccccc2)CC1` gave PriA SSB inh inactive.
For CCCCCCCCn1c(NS(=O)(=O)c2ccc(C)cc2)c(S(=O)(=O)c2ccc(C)cc2)c2nc3ccccc3nc21 the results were PriA SSB inh 54.
Screening CCN1CCN(CCC(=O)Nc2cc(OC)cc(OC)c2)CC1 returned PriA SSB inh inactive, BH1578 lux ind inactive, CCHFV vOTU inh inactive, VHR inh abs 51, TcdB inh inactive and SARS 3CLpro inh inactive.
Cc1cc(C)n(-c2cc(SCC(=O)Nc3cc(C)on3)ncn2)n1 was read as PriA SSB inh inactive.
O=C1CCN(C(=O)CCCn2c(=O)oc3ccccc32)CC1 was read as PriA SSB inh inactive, BH1578 lux ind inactive, CCHFV vOTU inh inactive, VHR inh abs inactive, TcdB inh inactive and SARS 3CLpro inh inactive.
COc1ccc(-n2c(Cn3c(=O)sc4ccccc43)nnc2SCC(=O)N2CCCC2)cc1 was read as PriA SSB inh inactive, BH1578 lux ind inactive, CCHFV vOTU inh inactive, VHR inh abs 50.3, TcdB inh inactive and SARS 3CLpro inh inactive.
`Cc1ccc(CS(=O)(=O)CCC(=O)NCCCN2CCCC2)cc1` gave PriA SSB inh inactive, BH1578 lux ind inactive, CCHFV vOTU inh inactive, VHR inh abs 51 and SARS 3CLpro inh inactive.
For O=c1ccc(-c2cccnc2)nn1CCNS(=O)(=O)c1ccccc1 the results were PriA SSB inh inactive.
Cc1ccccc1CNS(=O)(=O)c1csc(C(N)=O)c1 was read as PriA SSB inh inactive, BH1578 lux ind inactive, CCHFV vOTU inh inactive, VHR inh abs 56, TcdB inh inactive and SARS 3CLpro inh inactive.
For CCCN1CCCc2cc(CCNS(=O)(=O)c3cccc(Cl)c3)ccc21 the results were PriA SSB inh 64.0.
`O=C(COc1ccccc1Cl)Nc1nnc(S(=O)(=O)N2CCCC2)s1` gave PriA SSB inh 85, BH1578 lux ind inactive, CCHFV vOTU inh inactive, VHR inh abs inactive, TcdB inh inactive and SARS 3CLpro inh inactive.
Screening O=C(Cn1cnc2nc(N3CCCCC3)sc2c1=O)NC1CCCCC1 returned PriA SSB inh inactive.
`O=C1O[C@]2(CCCN(C(=O)CN3C(=O)CCC3=O)C2)c2ccccc21` gave PriA SSB inh inactive.
Screening O=S(=O)(NCC1CCCN1c1ccccc1)c1ccc(OC(F)(F)F)cc1 (stereo not drawn) returned PriA SSB inh inactive.
Screening O=C(CN1CCC(c2nnc(-c3ccc(F)cc3)o2)CC1)Nc1ccc(OC(F)(F)F)cc1 returned PriA SSB inh inactive.
Screening Cc1ccc(C)n1-c1ccc(C(=O)Nc2nc(-c3ccccn3)cs2)cc1 returned PriA SSB inh inactive.
O=[N+]([O-])c1ccc2nc(-c3ccncc3)[nH]c2c1 was read as PriA SSB inh inactive, BH1578 lux ind inactive, CCHFV vOTU inh inactive, VHR inh abs inactive, TcdB inh inactive and SARS 3CLpro inh inactive.
`CN(C)CCCN(C(=O)c1cc2cc([N+](=O)[O-])ccc2s1)c1nc2cc3c(cc2s1)OCCO3` gave PriA SSB inh 46.0!, BH1578 lux ind inactive, CCHFV vOTU inh inactive and TcdB inh inactive.
`Cc1ccccc1OCC(=O)OCC(=O)N1CCc2ccccc21` gave PriA SSB inh inactive, BH1578 lux ind inactive, CCHFV vOTU inh inactive and TcdB inh inactive.
`O=C(CCc1cn2ccccc2n1)NC1CCCc2c1cnn2-c1ccccc1F` (stereo not drawn) gave PriA SSB inh inactive, BH1578 lux ind inactive, CCHFV vOTU inh inactive, VHR inh abs 50.2, TcdB inh inactive and SARS 3CLpro inh inactive.
Screening CCCN1CCCc2cc(CCNS(=O)(=O)c3cc(F)ccc3F)ccc21 returned PriA SSB inh 68.
`COC(CNC(=O)c1cccn(C)c1=O)c1ccc(Cl)s1` (stereo not drawn) gave PriA SSB inh inactive.
`COC(=O)CSC1CCN(S(=O)(=O)c2ccccc2Br)C1` (stereo not drawn) gave PriA SSB inh inactive.
O=C(Oc1nsnc1N1CCOCC1)N1CCCC1 was read as PriA SSB inh inactive, BH1578 lux ind inactive, CCHFV vOTU inh inactive and SARS 3CLpro inh inactive.

Bioassay records: PubChem BioAssay, several laboratories
